Compounds without any hit were thinned out: in the full panel of roughly 83,000, 20% have a hit.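 48-hour exposure, single concentration, 96-well plates; percent growth endpoint where 0 means no net growth. Active: below 10.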 A number with no mark means an inactive call. Activity calls are given as the source filed them.
Experiments:
Experiment in all cases: NCI-60 one-dose screen, 48 h (100 = growth as untreated, 0 = no growth, -100 = all killed)
SR leukemia = details: 10 µM unless noted
RPMI-8226 leukemia = details: 10 µM unless noted
OVCAR-8 ovarian = details: 10 µM unless noted
OVCAR-5 ovarian = details: 10 µM unless noted
OVCAR-4 ovarian = details: 10 µM unless noted
SK-OV-3 ovarian = details: 10 µM unless noted
IGROV1 ovarian = details: 10 µM unless noted
OVCAR-3 ovarian = details: 10 µM unless noted
NCI/ADR-RES ovarian = details: 10 µM unless noted
T-47D breast = details: 10 µM unless noted
BT-549 breast = details: 10 µM unless noted
MDA-MB-435 melanoma = details: 10 µM unless noted
SW-620 colon = details: 10 µM unless noted
MCF7 breast = details: 10 µM unless noted
HCT-116 colon = details: 10 µM unless noted
HCC-2998 colon = details: 10 µM
KM12 colon = details: 10 µM unless noted

Row | SMILES | growth (SR leukemia) | growth (RPMI-8226 leukemia) | growth (OVCAR-8 ovarian) | growth (OVCAR-5 ovarian) | growth (OVCAR-4 ovarian) | growth (SK-OV-3 ovarian) | growth (IGROV1 ovarian) | growth (OVCAR-3 ovarian) | growth (NCI/ADR-RES ovarian) | growth (T-47D breast) | growth (BT-549 breast) | growth (MDA-MB-435 melanoma) | growth (SW-620 colon) | growth (MCF7 breast) | growth (HCT-116 colon) | growth (HCC-2998 colon) | growth (KM12 colon)
1 | NC(=O)c1c(OCc2c(F)cc(Br)cc2F)nsc1NC(=O)NCCCCN1CCCC1 | -34.4% (active) | -26.3% (active) | 19.4% | -14.8% (active) | -41.6% (active) | 52.2% | -32.4% (active) | -34.1% (active) | 20.2% | -45.1% (active) | -51.2% (active) | -58.9% (active) | -60.5% (active) | 1.88% (active) | -37.9% (active) | -13.8% (active) | -4.19% (active)
2 | Cc1c(Cn2c(C)nc3c(C(=O)O)cc(N4CCOCC4)cc32)cccc1C(F)(F)F | 75.7% | 104% | 92.1% | 101% | 96.2% | 96% | 114% | 87.2% | 62.1% | 69.2% | 70.9% | 106% | 102% | 92.6% | 92.1% | 103% | 103%
3 | Nc1ncnc2c1ccn2-c1cccc(NC(=O)c2ccc(N3CCOCC3)c(C(F)(F)F)c2)c1 | 51.8% | 4.92% (active) | 24.8% | 72.9% | 104% | 77.3% | 40.5% | 43.2% | 26.2% | 32.2% | 57.5% | 53.7% | 66.5% | 67.1% | 24.9% | 62.6% | 31%
4 | C#Cc1cccc(Nc2ncnc3cc(OC)c(OCCCCCCC(=O)NO)cc23)c1 | 1.46% (active) | -14.9% (active) | -21.5% (active) | -8.42% (active) | 6.28% (active) | -58.2% (active) | -41.3% (active) | -19.9% (active) | 14.4% | -24.4% (active) | -7.81% (active) | -28.1% (active) | -22.6% (active) | 8.28% (active) | -27.4% (active) | -53.5% (active) | 5.62% (active)
5 | C=C1C[C@H](O)[C@H](Br)C(C)(C)[C@@]12CCC(C)=C(Cl)C2 | 5.02% (active) | -18.2% (active) | 29% | 43.3% | 27.3% | 12.1% | 40.1% | 35.2% | 22.1% | 28.7% | 26.4% | 9.73% (active) | 29.8% | 16.3% | 9.9% (active) | 42.3% | 13.7%
6 | Nc1nc(N)c2nc(-c3cccc(O)c3)c(-c3cccc(O)c3)nc2n1 | 82% | 83.5% | 77.2% | 78.1% | 93.8% | 52.8% | 42.1% | 57.4% | 89.5% | 2.15% (active) | 47.8% | 97.4% | 90.8% | 70.1% | 77.9% | 94.6% | 90.6%
7 | O=C(NOC[C@H](O)CO)c1ccc(F)c(F)c1Nc1ccc(I)cc1F | 45.7% | 59.7% | 43.5% | 9.99% (active) | 62% | 46.3% | 14.1% | 95.1% | 59.2% | 62.2% | 80.4% | 33% | 18.5% | 93.3% | 11.5% | -15.9% (active) | 24.1%
8 | COCCN1CCN(Cc2ccc(-c3n[nH]c4c3C(=O)c3c(NC(=O)NN5CCOCC5)cccc3-4)cc2)CC1 | -10.3% (active) | -37.4% (active) | -13.4% (active) | 9.54% (active) | -0.503% (active) | -7.89% (active) | -10.9% (active) | 9.5% (active) | 5% (active) | 12.7% | -24.2% (active) | -46.4% (active) | -25% (active) | -33.2% (active) | -48.2% (active) | -35.8% (active) | -66.3% (active)
9 | CCOc1cc2ncc(C#N)c(Nc3ccc(OCc4ccccn4)c(Cl)c3)c2cc1NC(=O)/C=C/CN(C)C | -6.61% (active) | -7.58% (active) | -7.74% (active) | 9.55% (active) | -73.6% (active) | -10.6% (active) | -62.5% (active) | 47.5% | -10.8% (active) | 15.9% | 39.4% | -87.7% (active) | -63.9% (active) | -6.35% (active) | -81.2% (active) | 50.8% | -60% (active)
10 | COc1cc(Nc2ncc(F)c(Nc3ccc4c(n3)NC(=O)C(C)(C)O4)n2)cc(OC)c1OC | 38.5% | 71.8% | 67.3% | 24.1% | 73.8% | 21.8% | -9.34% (active) | 63.4% | 59.1% | 39% | 34.1% | 51.2% | 59.5% | 41.5% | 59.3% | 100% | 12.3%
11 | COc1cc2c(Oc3ccc4[nH]c(C)cc4c3F)ncnc2cc1OCCCN1CCCC1 | 84.3% | 110% | 97.1% | 78.4% | 74% | 82.1% | 46.6% | 87.4% | 88.5% | 82.5% | 85.5% | 99.6% | 102% | 89.8% | 89.3% | 102% | 96.7%
12 | COc1cc(N2CCC(N3CCN(C)CC3)CC2)ccc1Nc1ncnc(Nc2ccccc2S(=O)(=O)C(C)C)n1 | 12.7% | 101% | 99.3% | 98.3% | 113% | 87.4% | 103% | 105% | 109% | 74.7% | 104% | 108% | 100% | 88.6% | 88.2% | 97.3% | 109%
13 | CCS(=O)(=O)N1CCN(c2ccc(Nc3ncc(C(N)=O)c(NC4CC4)n3)cc2)CC1 | 48.9% | 62.2% | 89% | 86.7% | 111% | 80.7% | 77.4% | 90.2% | 101% | 99.1% | 67% | 68.7% | 60.1% | 68.5% | 49.2% | 98.3% | 24.5%
14 | CCN1CCN(c2cc(C)nc(N(CCCNc3ccnc4cc(Cl)ccc34)Cc3ccc4c(c3)OCO4)n2)CC1 | -40.3% (active) | -49.6% (active) | 9.03% (active) | 50.2% | 27.7% | 72.1% | 5.03% (active) | -26.9% (active) | 14.2% | -51.8% (active) | -42.6% (active) | -73.7% (active) | -3.47% (active) | 4.2% (active) | 2.67% (active) | -42.3% (active) | 29.8%
15 | C[C@@]1(C(=O)Nc2ccc(F)nc2)CCCN1c1nc(Nc2cc(C3CC3)[nH]n2)c2cccn2n1 | -0.827% (active) | 62.1% | 38.6% | 14.7% | 0.224% (active) | 18.7% | 1.38% (active) | 57.4% | 32% | 7.7% (active) | 27.3% | 38.1% | 16.4% | 17.9% | 7.82% (active) | 42.2% | -23.6% (active)
16 | COc1c(OCCCN2CCOCC2)ccc2c3n(c(=NC(=O)c4cnc(N)nc4)nc12)CCN3 | 5.24% (active) | 11.3% | 15.7% | 14% | 7.97% (active) | -31.8% (active) | -22% (active) | 4.64% (active) | 22.7% | -24% (active) | -5.84% (active) | 4.22% (active) | 20.5% | 11.9% | 13.8% | -15.7% (active) | -2.1% (active)
17 | C/C(=N\NC(=O)Cn1c(-c2ccc(S(C)(=O)=O)cc2)nc2ccccc21)c1ccc(Cl)cc1 | 87.9% | 87.1% | 80.9% | 106% | 100% | 94.9% | 92.6% | 96.6% | 103% | 81.3% | 85% | 97.4% | 101% | 82.9% | 83.1% | 106% | 95.6%
